“And” between values parts separate entries of the source, which are not always exact repeats. Equal values may be shown once. Results filed as inconclusive are left out. Where a call stands in place of a potency, no number is given. Unmarked numbers belong to inactive results. The source made the active and inactive calls. The call rests on the fitted dose curve; in most records, active means well fitted curve in the direction sought with a large enough effect; inconclusive means small, poorly fitted or top-dose-only effect, or another doubt; inactive means no such curve, though single readings can be large; an effect the other way counts as inactive or inconclusive.
Test system: not listed separately
Experiment: Primary qHTS for inhibitors of nuclear receptor binding SET domain protein 2 (NSD2) in an RCH-ACV wild type WT cells (2C) (AID 1645877); further: nearly all actives have a fitted effect of over 70% in size; further: potency means the concentration at half of the fitted maximal effect
Settings: RCH-ACV (leukaemia line) NSD2 WT (2C) viability, CellTiter-Glo, 72 h; series mostly up to 44.9 µM

Question: With `CN(C)c1ccc(C(=C2C=CC(=[N+](C)C)C=C2)c2ccccc2)cc1` as the molecule, how does the Potency read?
Answer: 0.188 µM (active)

Question: Which Potency does the source give for `CN1CC(=O)N/C1=N/C(=O)Nc1cccc(Cl)c1` here?
Answer: inactive

Question: For `O=C(O)Cc1ccc2c(c1)C(=O)c1ccccc1CO2`, which Potency is on record?
Answer: inactive

Question: For `Cc1onc(-c2c(F)cccc2Cl)c1C(=O)N[C@@H]1C(=O)N2[C@@H]1SC(C)(C)[C@@H]2C(=O)O`, which Potency is on record?
Answer: inactive

Question: For `Cc1c(Nc2ncccc2C(=O)O)cccc1C(F)(F)F`, which Potency is on record?
Answer: inactive

Question: With `CCNC(=O)[C@H]1O[C@@H](n2cnc3c(N)nc(NCCc4ccc(CCC(=O)O)cc4)nc32)[C@H](O)[C@@H]1O` as the molecule, how does the Potency read?
Answer: inactive

Question: With `COC(=O)C1=C(C)NC(C)=C(C(=O)OC)C1c1cccc(NC(=O)NCCCN2CCC(c3cccc(OC)c3)CC2)c1` as the molecule, how does the Potency read?
Answer: 4.59 µM (active)

Question: For `Oc1cc(O)cc(/C=C/c2ccc(O)c(O)c2)c1`, which Potency is on record?
Answer: 7.31 µM (active)

Question: For `COc1cc(/C=C/C(=O)CC(=O)/C=C/c2ccc(O)c(OC)c2)ccc1O`, which Potency is on record?
Answer: 8.33 µM (active)

Question: Which Potency does the source give for `Brc1c(Br)c(Br)c2n[nH]nc2c1Br` here?
Answer: inactive

Question: For `CCOC(=O)N1CCN(/[N+]([O-])=N/Oc2ccc([N+](=O)[O-])cc2[N+](=O)[O-])CC1`, which Potency is on record?
Answer: 5.9 µM (active)

Question: For `CC[C@H]1OC(=O)[C@H](C)[C@@H](O[C@H]2C[C@@](C)(OC)[C@@H](O)[C@H](C)O2)[C@H](C)[C@@H](O[C@@H]2O[C@H](C)C[C@H](N(C)C)[C@H]2O)[C@](C)(O)C[C@@H](C)C(=O)[C@H](C)[C@@H](O)[C@]1(C)O`, which Potency is on record?
Answer: inactive

Question: For `C#C[C@]1(O)CC[C@H]2[C@@H]3CCc4cc(O)ccc4[C@H]3CC[C@@]21C`, which Potency is on record?
Answer: 18.8 µM (active) and 10.5 µM (active)

Question: For `O=C1NC(=O)/C(=C/c2ccc(-c3ccc(F)cc3O)o2)S1`, which Potency is on record?
Answer: 10.5 µM (active)

Molecular target: Rap guanine nucleotide exchange factor 3 (Homo sapiens) (UniProt O95398)
Experiment: Confirmatory qHTS for antagonist of cAMP-regulated guanine nucleotide exchange factor 3 (EPAC1) (AID 1645880); further: nearly all actives have a fitted effect of over 55% in size; further: potency means the concentration at half of the fitted maximal effect
Settings: EPAC1 Rap1B-BODIPY-GDP exchange, fluorescence; series mostly up to 115 µM
In short: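 Nucleotide exchange uses 100 nM EPAC1, 250 nM RAP1B-BODIPY-GDP and 50 uM GDP, with compounds in a concentration-titration series. After 5 min at room temperature, fluorescence (480 nm ex/540 nm em) is read every 5 min for 30 min. Data are normalized to control ATA and DMSO.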

Rap guanine nucleotide exchange factor 3 (Homo sapiens), sequence (O95398 whole entry, looked up): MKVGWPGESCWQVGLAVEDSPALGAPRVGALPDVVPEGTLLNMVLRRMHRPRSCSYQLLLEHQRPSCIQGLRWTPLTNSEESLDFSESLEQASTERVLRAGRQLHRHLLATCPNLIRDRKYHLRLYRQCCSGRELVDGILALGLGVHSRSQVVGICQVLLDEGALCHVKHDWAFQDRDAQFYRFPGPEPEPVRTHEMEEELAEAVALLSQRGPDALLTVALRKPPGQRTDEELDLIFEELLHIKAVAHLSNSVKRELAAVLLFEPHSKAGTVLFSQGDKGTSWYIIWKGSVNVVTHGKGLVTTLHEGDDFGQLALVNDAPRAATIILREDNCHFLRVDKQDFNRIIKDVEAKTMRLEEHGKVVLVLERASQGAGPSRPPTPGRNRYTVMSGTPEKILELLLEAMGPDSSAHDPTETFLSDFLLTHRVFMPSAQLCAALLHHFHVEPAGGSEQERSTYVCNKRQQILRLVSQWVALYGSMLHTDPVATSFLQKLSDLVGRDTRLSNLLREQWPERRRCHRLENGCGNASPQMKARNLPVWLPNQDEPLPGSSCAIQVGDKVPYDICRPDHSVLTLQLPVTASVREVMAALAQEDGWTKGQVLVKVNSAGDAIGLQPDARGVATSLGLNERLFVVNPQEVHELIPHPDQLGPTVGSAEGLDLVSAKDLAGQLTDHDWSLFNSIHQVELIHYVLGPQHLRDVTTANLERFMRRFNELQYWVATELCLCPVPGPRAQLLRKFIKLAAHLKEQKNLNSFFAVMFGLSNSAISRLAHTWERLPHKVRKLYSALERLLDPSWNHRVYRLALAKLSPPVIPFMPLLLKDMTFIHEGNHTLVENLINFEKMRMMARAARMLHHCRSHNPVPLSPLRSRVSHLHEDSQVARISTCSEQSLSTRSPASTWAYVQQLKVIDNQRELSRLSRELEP

Question: Which Potency does the source give for `N#C/C(=C\c1ccc(O)c(O)c1)C(=O)NCCCc1ccccc1` here?
Answer: 15.7 µM (active)

Question: For `Nc1cc(-c2ccncc2)c[nH]c1=O`, which Potency is on record?
Answer: inactive

Question: Which Potency does the source give for `COC(=O)[C@H]1[C@H]2C[C@@H]3c4[nH]c5cc(OC)ccc5c4CCN3C[C@H]2C[C@@H](OC(=O)/C=C/c2cc(OC)c(OC)c(OC)c2)[C@@H]1OC` here?
Answer: inactive

Question: Which Potency does the source give for `O=C(O)c1ccccc1Nc1cccc(C(F)(F)F)c1` here?
Answer: inactive

Question: With `CC1(C)[C@@H](O)CC[C@]2(C)[C@H]3C(=O)C=C4[C@@H]5C[C@@](C)(C(=O)O)CC[C@]5(C)CC[C@@]4(C)[C@]3(C)CC[C@@H]12` as the molecule, how does the Potency read?
Answer: inactive

Question: Which Potency does the source give for `Cn1cc(C2=C(c3ccc(Cl)cc3Cl)C(=O)NC2=O)c2ccccc21` here?
Answer: inactive

Question: For `COC(=O)c1c(C)[nH]c(C)c1C(=O)c1ccccc1Cc1ccccc1`, which Potency is on record?
Answer: inactive

Question: For `Brc1c(Br)c(Br)c2n[nH]nc2c1Br`, which Potency is on record?
Answer: 55.9 µM (active)

Question: For `O=C1NC(=O)/C(=C/c2ccc(-c3ccc(F)cc3O)o2)S1`, which Potency is on record?
Answer: 55.9 µM (active)

Molecular target: Rap guanine nucleotide exchange factor 3 (Homo sapiens) (UniProt O95398)
Experiment: Confirmatory qHTS for agonist of cAMP-regulated guanine nucleotide exchange factor 3 (EPAC1) (AID 1645881);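 further: EPAC1 catalysed release of BODIPY-GDP from Rap1B seen as fluorescence loss; nearly all actives have a fitted effect of over 75% in size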
Settings: EPAC1 Rap1B BODIPY-GDP exchange fluorescence; series mostly up to 154 µM

Question: Which Potency does the source give for `N#C/C(=C\c1ccc(O)c(O)c1)C(=O)NCCCc1ccccc1` here?
Answer: inactive

Question: Which Potency does the source give for `Nc1cc(-c2ccncc2)c[nH]c1=O` here?
Answer: inactive

Question: For `COC(=O)[C@H]1[C@H]2C[C@@H]3c4[nH]c5cc(OC)ccc5c4CCN3C[C@H]2C[C@@H](OC(=O)/C=C/c2cc(OC)c(OC)c(OC)c2)[C@@H]1OC`, which Potency is on record?
Answer: inactive

Question: Which Potency does the source give for `O=C(O)c1ccccc1Nc1cccc(C(F)(F)F)c1` here?
Answer: inactive

Question: With `CC1(C)[C@@H](O)CC[C@]2(C)[C@H]3C(=O)C=C4[C@@H]5C[C@@](C)(C(=O)O)CC[C@]5(C)CC[C@@]4(C)[C@]3(C)CC[C@@H]12` as the molecule, how does the Potency read?
Answer: inactive

Question: Which Potency does the source give for `Cn1cc(C2=C(c3ccc(Cl)cc3Cl)C(=O)NC2=O)c2ccccc21` here?
Answer: inactive

Question: For `COC(=O)c1c(C)[nH]c(C)c1C(=O)c1ccccc1Cc1ccccc1`, which Potency is on record?
Answer: inactive

Question: For `Brc1c(Br)c(Br)c2n[nH]nc2c1Br`, which Potency is on record?
Answer: inactive

Question: With `O=C1NC(=O)/C(=C/c2ccc(-c3ccc(F)cc3O)o2)S1` as the molecule, how does the Potency read?
Answer: inactive

Molecular target: Rap guanine nucleotide exchange factor 4 (Homo sapiens) (UniProt Q8WZA2)
Experiment: Confirmatory qHTS for agonist of cAMP-regulated guanine nucleotide exchange factor 4 (EPAC2) (AID 1645884);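 further: nucleotide exchange releases bodipy-GDP from Rap1 and this lowers its fluorescence; nearly all actives have a fitted effect of over 65% in size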
Settings: EPAC2 GEF activity, Rap1B-BODIPY-GDP fluorescence; series mostly up to 154 µM

Rap guanine nucleotide exchange factor 4 (Homo sapiens), sequence (Q8WZA2 whole entry, looked up): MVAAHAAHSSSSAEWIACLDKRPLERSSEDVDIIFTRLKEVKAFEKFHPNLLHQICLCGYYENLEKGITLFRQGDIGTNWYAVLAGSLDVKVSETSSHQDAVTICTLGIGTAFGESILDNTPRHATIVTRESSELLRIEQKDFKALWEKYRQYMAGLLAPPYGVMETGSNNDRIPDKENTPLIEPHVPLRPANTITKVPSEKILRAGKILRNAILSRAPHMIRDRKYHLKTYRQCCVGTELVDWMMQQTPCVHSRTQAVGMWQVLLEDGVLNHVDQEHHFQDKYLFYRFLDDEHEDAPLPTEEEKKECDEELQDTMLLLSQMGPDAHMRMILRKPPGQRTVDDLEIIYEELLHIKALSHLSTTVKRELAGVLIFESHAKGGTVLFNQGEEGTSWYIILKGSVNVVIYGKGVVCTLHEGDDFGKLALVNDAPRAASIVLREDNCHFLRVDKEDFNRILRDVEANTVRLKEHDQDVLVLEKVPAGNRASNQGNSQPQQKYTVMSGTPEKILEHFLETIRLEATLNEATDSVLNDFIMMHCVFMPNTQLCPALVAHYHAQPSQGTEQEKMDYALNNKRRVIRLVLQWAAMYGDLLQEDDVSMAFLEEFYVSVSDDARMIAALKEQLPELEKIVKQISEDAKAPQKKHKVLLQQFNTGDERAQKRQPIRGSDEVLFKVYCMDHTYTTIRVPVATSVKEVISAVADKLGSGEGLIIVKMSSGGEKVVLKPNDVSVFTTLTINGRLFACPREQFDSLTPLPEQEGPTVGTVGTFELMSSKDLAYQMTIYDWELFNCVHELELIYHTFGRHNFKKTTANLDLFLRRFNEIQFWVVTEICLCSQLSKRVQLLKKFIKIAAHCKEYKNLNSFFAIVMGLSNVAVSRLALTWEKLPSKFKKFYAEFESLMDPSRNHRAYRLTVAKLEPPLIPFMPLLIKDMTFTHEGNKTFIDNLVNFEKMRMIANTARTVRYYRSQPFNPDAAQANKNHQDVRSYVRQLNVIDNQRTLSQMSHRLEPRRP

Question: For `N#C/C(=C\c1ccc(O)c(O)c1)C(=O)NCCCc1ccccc1`, which Potency is on record?
Answer: inactive

Question: Which Potency does the source give for `Nc1cc(-c2ccncc2)c[nH]c1=O` here?
Answer: inactive

Question: For `O=C(O)c1ccccc1Nc1cccc(C(F)(F)F)c1`, which Potency is on record?
Answer: inactive

Question: With `CC1(C)[C@@H](O)CC[C@]2(C)[C@H]3C(=O)C=C4[C@@H]5C[C@@](C)(C(=O)O)CC[C@]5(C)CC[C@@]4(C)[C@]3(C)CC[C@@H]12` as the molecule, how does the Potency read?
Answer: inactive

Question: With `Brc1c(Br)c(Br)c2n[nH]nc2c1Br` as the molecule, how does the Potency read?
Answer: inactive

Question: Which Potency does the source give for `O=C1NC(=O)/C(=C/c2ccc(-c3ccc(F)cc3O)o2)S1` here?
Answer: inactive

Molecular target: Rap guanine nucleotide exchange factor 4 (Homo sapiens) (UniProt Q8WZA2)
Experiment: Confirmatory qHTS for antagonist of cAMP-regulated guanine nucleotide exchange factor 4 (EPAC2) (AID 1645885); further: nearly all actives have a fitted effect of over 25% in size; further: potency means the concentration at half of the fitted maximal effect
Settings: EPAC2 Rap1B-BODIPY-GDP exchange fluorescence, biochemical; series mostly up to 114 µM

Question: With `Nc1cc(-c2ccncc2)c[nH]c1=O` as the molecule, how does the Potency read?
Answer: inactive

Question: For `COC(=O)[C@H]1[C@H]2C[C@@H]3c4[nH]c5cc(OC)ccc5c4CCN3C[C@H]2C[C@@H](OC(=O)/C=C/c2cc(OC)c(OC)c(OC)c2)[C@@H]1OC`, which Potency is on record?
Answer: inactive

Question: Which Potency does the source give for `CC1(C)[C@@H](O)CC[C@]2(C)[C@H]3C(=O)C=C4[C@@H]5C[C@@](C)(C(=O)O)CC[C@]5(C)CC[C@@]4(C)[C@]3(C)CC[C@@H]12` here?
Answer: 3.93 µM (active) and 2.48 µM (active)

Question: Which activity change, negative = inhibition does the source give for `Cn1cc(C2=C(c3ccc(Cl)cc3Cl)C(=O)NC2=O)c2ccccc21` here?
Answer: 2.07% [at 12.7 µM]

Question: Which Potency does the source give for `Brc1c(Br)c(Br)c2n[nH]nc2c1Br` here?
Answer: 15.6 µM (active)

Question: With `O=C1NC(=O)/C(=C/c2ccc(-c3ccc(F)cc3O)o2)S1` as the molecule, how does the Potency read?
Answer: 9.87 µM (active)

Source: PubChem BioAssay (NCATS)
